# Laboratory results: the supplement of paper PMC12494721
# Counter-ions that a name gives are not always drawn.
# What was measured:
# Settings in all cases: 20 µM; incubation time: 27 h, anaerobic, 37 °C;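 for the amine columns active = adjusted P below 0.05 in both replicates with a change the same way and a mean fold change under 0.8 or over 1.25; inactive = the rest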
# [1] = test system: Clostridium sporogenes DSM 1664; experiment: growth (OD595) fold change vs plate DMSO controls (fold change (ratio)); higher = more growth
# Outline: (§1)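 Growth is the fold change relative to the median of plate DMSO controls. Readings came from anaerobic mGAM cultures in 96-well plates grown for 27 h at 37 °C and read at 595 nm. They were blank-subtracted, corrected for compound background with 20 µM compound solutions in water, and converted to OD with a calibration factor of 5. Values are means of 2 biological replicates, and fold changes above 1.5 were set to NA.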
# Escherichia coli IAI1 [2] = experiment: as above
# Outline: as §1
# [3] = test system: Klebsiella aerogenes DSM 30053; experiment: as above
# Outline: as §1
# [4] = test system: Ruminococcus gnavus DSM 108212; experiment: as above
# Outline: as §1
# [5] = test system: Klebsiella aerogenes DSM 30053; experiment: fold change of Histamine concentration vs plate DMSO controls (fold change (ratio)); higher = more amine produced, active = hit call of the paper (significant change in both replicates, either direction)
# Outline: (§2)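 Amines were quantified by LC–triple-quadrupole MS in dynamic MRM mode against external calibration curves, with drift correction within each batch. The samples were whole anaerobic mGAM cultures of four gut bacterial strains, grown for 27 h at 37 °C in 80 µL wells and extracted with cold acetonitrile/methanol with 0.1% formic acid, then centrifuged. Values are reported as fold change over DMSO controls on the same plate. The mean of 2 biological replicates is given.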
# [6] = test system: Clostridium sporogenes DSM 1664; experiment: fold change of Tryptamine concentration vs plate DMSO controls (fold change (ratio)); higher = more amine produced, active = hit call of the paper (significant change in both replicates, either direction)
# Outline: as §2
# [7] = test system: Ruminococcus gnavus DSM 108212; experiment: as above
# Outline: as §2
# Escherichia coli IAI1 [8] = experiment: fold change of Putrescine concentration vs plate DMSO controls (fold change (ratio)); higher = more amine produced, active = hit call of the paper (significant change in both replicates, either direction)
# Outline: as §2
# [9] = test system: Klebsiella aerogenes DSM 30053; experiment: as above
# Outline: as §2
# Escherichia coli IAI1 [10] = experiment: fold change of Cadaverine concentration vs plate DMSO controls (fold change (ratio)); higher = more amine produced, active = hit call of the paper (significant change in both replicates, either direction)
# Outline: as §2
# [11] = test system: Klebsiella aerogenes DSM 30053; experiment: as above
# Outline: as §2
# [12] = test system: Ruminococcus gnavus DSM 108212; experiment: fold change of 2-Phenylethylamine concentration vs plate DMSO controls (fold change (ratio)); higher = more amine produced, active = hit call of the paper (significant change in both replicates, either direction)
# Outline: as §2
SMILES,growth [1],growth (Escherichia coli IAI1 [2]),growth [3],growth [4],fold change of Histamine concentration [5],fold change of Tryptamine concentration [6],fold change of Tryptamine concentration [7],fold change of Putrescine concentration (Escherichia coli IAI1 [8]),fold change of Putrescine concentration [9],fold change of Cadaverine concentration (Escherichia coli IAI1 [10]),fold change of Cadaverine concentration [11],fold change of 2-Phenylethylamine concentration [12]
CC[C@@]1([C@@H]2O[C@@H]([C@H]3O[C@@](O)(CO)[C@H](C)C[C@@H]3C)C[C@@H]2C)CC[C@H]([C@]2(C)CC[C@]3(C[C@H](O)[C@@H](C)[C@@H]([C@@H](C)[C@@H](OC)[C@H](C)C(=O)O)O3)O2)O1 [Monensin sodium salt],0.0614,1.09,1,0.204,0.975 (inactive),0.0398 (active),0.0682 (active),1.09 (inactive),1 (inactive),0.966 (inactive),0.999 (inactive),0.0948 (active)
CC(C)N(C)S(=O)(=O)NC(=O)c1cc(-n2c(=O)cc(C(F)(F)F)n(C)c2=O)c(F)cc1Cl,0.954,0.981,1,1.03,0.99 (inactive),1.03 (inactive),0.884 (inactive),0.983 (inactive),0.985 (inactive),1.01 (inactive),0.993 (inactive),0.819 (inactive)
C=CCC1(CC(C)C)C(=O)NC(=O)NC1=O [Butalbital],1.07,1.04,0.966,0.589,1.01 (inactive),1 (inactive),1 (inactive),0.995 (inactive),1.01 (inactive),1.02 (inactive),0.997 (inactive),1 (inactive)
Oc1ccc(Cc2ccc(O)cc2)cc1 [Bisphenol F],0.945,1.12,0.989,1.03,1.06 (inactive),1.11 (inactive),1.15 (inactive),1.04 (inactive),0.986 (inactive),1.03 (inactive),1.09 (inactive),1.48 (inactive)
CC(C)[N+](C)(CCC(C(N)=O)(c1ccccc1)c1ccccc1)C(C)C [Isopropamide iodide],1.04,1.09,0.982,1.39,1.01 (inactive),0.99 (inactive),0.909 (inactive),1.24 (inactive),1.01 (inactive),0.936 (inactive),0.997 (inactive),0.834 (inactive)
C[N+]1(C)[C@@H]2CC[C@H]1C[C@@H](OC(=O)C(CO)c1ccccc1)C2 (some centres undefined) [Methylatropine nitrate],0.875,0.835,0.989,0.97,0.978 (inactive),0.99 (inactive),1 (inactive),0.932 (inactive),1.02 (inactive),1.07 (inactive),1.01 (inactive),0.956 (inactive)
Nc1nc(N)nc(N)n1 [Melamine],0.88,0.99,0.966,1.11,0.958 (inactive),1.05 (inactive),1.01 (inactive),0.988 (inactive),0.956 (inactive),0.95 (inactive),1.01 (inactive),1.05 (inactive)
CCc1nn(C)c(C(=O)NCc2ccc(Oc3ccc(C)cc3)cc2)c1Cl,0.969,1.02,1.01,1.17,0.963 (inactive),0.927 (inactive),1.02 (inactive),0.947 (inactive),1 (inactive),1.01 (inactive),0.998 (inactive),1.04 (inactive)
OC(c1ccccc1)(c1ccccc1)C1CCNCC1 [Azacyclonol],1.09,1.01,1.01,1.1,1.06 (inactive),1.02 (inactive),1.07 (inactive),1.02 (inactive),1.01 (inactive),0.849 (inactive),1 (inactive),1.06 (inactive)
NC(=O)OCCCc1ccccc1 [Phenprobamate],0.892,0.995,0.992,0.943,0.97 (inactive),0.987 (inactive),0.96 (inactive),1.34 (inactive),0.99 (inactive),0.952 (inactive),0.984 (inactive),0.943 (inactive)
COc1ccc(CCN2CCC(Nc3nc4ccccc4n3Cc3ccc(F)cc3)CC2)cc1 [Astemizole],1.26,1.02,1.01,,0.968 (inactive),1.02 (inactive),0.838 (inactive),1.01 (inactive),0.988 (inactive),1.05 (inactive),0.994 (inactive),0.796 (inactive)
O=C1C2(Cl)C3(Cl)C4(Cl)C(Cl)(Cl)C5(Cl)C3(Cl)C1(Cl)C5(Cl)C24Cl (centres undefined),0,1.09,1.04,,1.07 (inactive),0.0206 (active),0.27 (active),1.05 (inactive),1.07 (inactive),1.14 (inactive),1.05 (inactive),0.297 (inactive)
CC[C@@H](C(=O)[C@@H](C)[C@@H](O)[C@H](C)[C@@H]1O[C@@H]([C@@H](CC)C(=O)O)CC[C@@H]1C)[C@H]1O[C@]2(C=C[C@@H](O)[C@]3(CC[C@@](C)([C@H]4CC[C@](O)(CC)[C@H](C)O4)O3)O2)[C@H](C)C[C@@H]1C [Salinomycin sodium],0.000863,1.01,0.976,0.156,1.02 (inactive),0.0211 (active),0.152 (active),0.929 (inactive),0.993 (inactive),1.01 (inactive),0.996 (inactive),0.177 (active)
